Experimental data reported in PubChem BioAssay AID2551 (National Center for Advancing Translational Sciences (NCATS), 2010).
Hit rate of the full screen: of about 310,000 compounds, about 17,000 (5.5%) were called active. Roughly 11% stayed inconclusive and do not appear here. Calls follow the shape of the dose curve; as a rule, active = well fitted inhibition curve with a large enough effect; inconclusive = small, poorly fitted or top-dose-only effect, or effect the other way; inactive = no such curve, though single readings can be large or run the other way. The full list was thinned out, with actives kept by preference.

Target: Nuclear receptor ROR-gamma (Mus musculus) (UniProt P51450)
Experiment: qHTS for inhibitors of ROR gamma transcriptional activity; also: nearly all actives have a fitted effect of over 60% in size
Conditions: Drosophila S2 Gal4-RORgamma UAS-luciferase reporter, 20 h; series mostly up to 53.6 µM; activity change, negative = inhibition: at the top concentration
Outline: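 ROR gamma transcriptional activity was tracked as Gal4-UAS luciferase output in stably transfected Drosophila Schneider cells, with compound added 1 hr before 700 uM copper sulfate induction and a 20 hr ambient-temperature incubation.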
% is scaled to controls: 0 for no effect and ±100 for the full control effect; potency is read from the fitted curve at half-maximal effect.

Chain of Nuclear receptor ROR-gamma (Mus musculus) (P51450 whole entry, looked up): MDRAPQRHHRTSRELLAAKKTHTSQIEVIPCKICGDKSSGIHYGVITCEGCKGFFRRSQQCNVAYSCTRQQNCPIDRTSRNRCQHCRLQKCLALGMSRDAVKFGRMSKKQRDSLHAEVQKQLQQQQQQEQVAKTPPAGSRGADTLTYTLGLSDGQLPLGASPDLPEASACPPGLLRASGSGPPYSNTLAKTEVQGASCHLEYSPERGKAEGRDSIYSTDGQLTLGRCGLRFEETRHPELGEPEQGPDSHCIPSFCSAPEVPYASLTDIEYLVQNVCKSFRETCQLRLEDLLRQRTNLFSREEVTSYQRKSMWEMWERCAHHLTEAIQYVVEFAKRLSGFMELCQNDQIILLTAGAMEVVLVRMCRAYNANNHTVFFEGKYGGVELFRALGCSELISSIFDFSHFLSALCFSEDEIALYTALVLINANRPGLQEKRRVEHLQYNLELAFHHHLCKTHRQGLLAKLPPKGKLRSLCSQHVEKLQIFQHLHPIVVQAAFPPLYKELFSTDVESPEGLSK

Compound	activity change, negative = inhibition	Potency
CCOc1ccc(NC(=O)c2nc(SCC)ncc2Cl)cc1	7.38% (inactive)	–
COc1ccc(N2CCN(CCNC(=O)Nc3cc(Cl)ccc3Cl)CC2)cc1	-9.76% (inactive)	–
CCCCc1ccc(NC(=S)N2CCCC(CO)C2)cc1 (stereo not given)	–	15.8 µM (active)
Cn1c(=O)cc(OCC(=O)N2CCN(c3ccccc3F)CC2)c2ccccc21	-6.44% (inactive)	–
CC1(C)C2CCC1(CS(=O)(=O)NCCc1c[nH]c3ccccc13)C(=O)C2 (stereo not given)	32.8% (inactive)	–
O=C(NC(=S)NC1CCSC1=O)c1ccccc1F (stereo not given)	-29.6% (inactive)	–
COCCNC(=O)C1CCN(C(=O)C2CC(=O)N(c3ccc(C)cc3)C2)CC1 (stereo not given)	-3.92% (inactive)	–
O=C(COc1ccc(Br)cc1F)NC1CCN(Cc2ccccc2)CC1	-11% (inactive)	–
CCCCCCn1cc(C(=O)O)c(=O)c2cc(F)c(N3CCCCC3)cc21	-20.3% (inactive)	–
CC1COc2ccccc2N1C(=O)c1ccc(F)cc1 (stereo not given)	24% (inactive)	–
CCOc1cccc(-c2nnc(SCC(=O)NC3CC3)n2C)c1	-31.3% (inactive)	–
CC(=O)Oc1cccc(C(=O)Nc2ccccc2NC(=O)c2cccc(OC(C)=O)c2)c1	17.2% (inactive)	–
Cc1ccc(CSCC(N)C(=O)O)cc1 (stereo not given)	4.89% (inactive)	–
CC(C)C[C@H](NC(=O)N1CC(=O)Nc2ccccc21)C(=O)N[C@H](Cc1ccccc1)C(=O)O	-9.76% (inactive)	–
Cc1ccc(S(=O)(=O)NC(=O)c2cccc(C)c2)cc1	0.442% (inactive)	–
COc1ccc(/C=N/Nc2nc3ccccc3c(=O)[nH]2)cc1	–	11.2 µM (active)
C[N+](C)(C)CCNC(=O)c1cc[n+](Cc2ccccc2)c(/C=N/O)c1	-11.5% (inactive)	–
Cn1cc(C(=O)NCc2ccccc2F)cn1	0.122% (inactive)	–
COc1cccc(NC(=O)c2ccccc2N(Cc2ccccc2)S(C)(=O)=O)c1	1.83% (inactive)	–
COC(=O)Cn1cc(/C=C/[N+](=O)[O-])c2ccccc21	–	10 µM (active)
C/C(=N\NC(=O)c1nc(C)cc(C)n1)c1ccccc1	4.85% (inactive)	–
CN(C)c1cccc(C(=O)N2CCC(n3nccc3NC(=O)C3CCOC3)CC2)c1 (stereo not given)	-3.44% (inactive)	–
Fc1ccc(/C=N/Nc2nc(-c3cccnc3)nc3ccccc23)cc1	-43.6% (inactive)	–
Cc1ccc(CN2CCN(c3ncccn3)CC2)c(C)c1	18.7% (inactive)	–
Cc1cccc(CNS(=O)(=O)c2ccc(-c3cnc(C4CC4)o3)cc2)c1	-23.2% (inactive)	–
O=C(NC(=S)Nc1cccc2c(O)cccc12)c1cccc(Br)c1	–	11.2 µM (active)
O=C1c2ccccc2NC(c2ccc(-c3cccc(Cl)c3)o2)N1O (stereo not given)	–	11.2 µM (active)

Compound	activity change, negative = inhibition	Potency
CCc1[nH]nc(C(=O)N2CCCC(CO)(Cc3ccc(F)cc3F)C2)c1C (stereo not given)	22% (inactive)	–
CN(C)CCCNC(=S)NCc1ccc(Cl)cc1	3.62% (inactive)	–
COc1cc(NC(=S)NCc2ccco2)c(OC)cc1Cl	–	7.08 µM (active)
COc1ccccc1N1CCN(C(=O)c2cc(=O)c3cc(C)ccc3o2)CC1	-23% (inactive)	–
COc1cccc(CCNC(=O)c2cccc(NC(=O)C3=C(C)OCCS3)c2)c1	36.7% (inactive)	–
CCC(O)CNc1nc(-n2nc(C)cc2C)nc2sc3c(c12)CC(C)(C)OC3 (stereo not given)	–	1.58 µM (active)
COc1cc(/C=N/Nc2ccc(C)cc2)cc(Br)c1O	5.16% (inactive)	–
COc1ccc(/C=C(\C#N)C(=O)ONC2=NCCCCC2)cc1	22.8% (inactive)	–
CCN(C(=O)c1cc([N+](=O)[O-])ccc1NCc1cccnc1)c1ccccc1	11.5% [at 1.91 µM] (inactive)	–
Cc1ccc(-c2ccc(=O)n(Cc3ccc(F)cc3Cl)n2)cc1	-1.89% (inactive)	–
COCCCNC(=O)/C(C#N)=C/c1c(N2CCCCCC2)nc2ccccn2c1=O	-0.567% (inactive)	–
CCC(CCC(C)C1CCC2C3CC=C4CC(O)CC[C@@]4(C)C3CC[C@@]12C)C(C)C (stereo not given in full)	9.47% (inactive)	–
CC1=C(C(N)=O)C(c2ccc(F)cc2)n2nc(CCCO)nc2N1 (stereo not given)	-6.31% (inactive)	–
O=C(Nc1ccc(Br)cc1)c1cc(S(=O)(=O)Nc2ccccn2)ccc1Cl	-0.848% (inactive)	–
CC(NC(=O)C(=O)N/N=C/c1ccc(Cl)cc1)c1ccccc1 (stereo not given)	19.8% (inactive)	–
C=CCSc1nc2c(c(=O)[nH]c(=O)n2C)n1Cc1ccccc1	29.8% (inactive)	–
COC(=O)c1sc(-c2ccc(C(C)(C)C)cc2)cc1NC(=O)/C=C/C(=O)O	–	12.6 µM (active)
Cc1cc(C)c(C(=O)CSc2nc(C)cc(=O)[nH]2)c(C)c1	19.9% (inactive)	–
COc1cc2c(C(=O)O)c(C)n(C)c2c2ccccc12	13.6% (inactive)	–
COc1ccccc1NC(=O)CCSc1nnc(-c2ccc(O)cc2)o1	–	14.1 µM (active)
CCS(=O)(=O)c1cc([N+](=O)[O-])c(Sc2ccccc2N)s1	–	7.94 µM (active)
CCOC(=O)N1CCN(C(=O)COc2ccc(Cl)cc2C)CC1	-1.24% (inactive)	–
O=C(N/N=C/c1ccc2c(c1)OCO2)c1ccc(Cn2cc([N+](=O)[O-])cn2)o1	28.1% (inactive)	–
O=C(NCc1ccncc1)C(=O)NCC1OCCN1S(=O)(=O)c1ccc(Br)cc1 (stereo not given)	-10.9% (inactive)	–
COc1ccccc1C1CCN(C(=S)Nc2ccc(Br)cc2)CC1	–	5.01 µM (active)
O=C(NC1CCN(Cc2ccccc2)CC1)c1cc(Br)c(Br)[nH]1	6.64% (inactive)	–
CCOC(=O)C1=C(C)NC(=S)NC1c1cccs1 (stereo not given)	-23.4% [at 10 µM] (inactive)	–

Compound	activity change, negative = inhibition	Potency
CCOC(=O)c1c(-c2ccccc2)oc2cc(Br)c(O)cc12	-0.0338% (inactive)	–
O=C(CN1CCN(C(=O)C2CCCO2)CC1)Nc1c(Cl)cccc1Cl (stereo not given)	6% (inactive)	–
Nc1nonc1-n1nnc(C(=O)N/N=C/c2c[nH]c3ccccc23)c1-c1ccccc1	3.13% (inactive)	–
CNc1nc(-c2ccccc2OC)nc2ccccc12	-40.8% (inactive)	–
CSCC[C@H](NC(=O)N1CCn2c1nc1ccccc12)C(=O)NCc1ccc2c(c1)OCO2	3.15% (inactive)	–
COc1ccc(C2CC(c3ccc([N+](=O)[O-])cc3)=NN2C(C)=O)cc1 (stereo not given)	21.7% (inactive)	–
O=C(NN=C1CCC(=NNC(=O)c2cccnc2)CC1)c1cccnc1	-37.9% (inactive)	–
CC(=O)NCC(=O)N1CCCC(C(=O)c2ccc3c4c(cccc24)CC3)C1 (stereo not given)	29.4% (inactive)	–
COc1ccc(-c2[nH]ncc2/C=N/NC(=O)c2cc(Br)ccc2O)c(OC)c1	–	2.24 µM (active)
COc1cccc(/C=N/Nc2ccc(Cl)nn2)c1	-7.53% (inactive)	–
Cc1cccc(N2CCN(C(=O)/C=C/c3ccco3)CC2)c1C	15.4% (inactive)	–
COc1ccc(OCC(=O)Nc2ccc(N3CCC(C)CC3)cc2)cc1	-21.7% (inactive)	–
CC(=O)N1CCN(c2ccccc2NC(=S)NC(=O)c2cc3ccccc3o2)CC1	–	11.2 µM (active)
CN(C)CCCn1c(=O)n(Cc2ccccc2)c(=O)c2c3c(sc21)CCCCC3	-20.1% (inactive)	–
Cc1[nH]c(C)c(S(=O)(=O)N2CCN(c3cccc(C(F)(F)F)c3)CC2)c1C(=O)N1CCCCC1	-4.17% (inactive)	–
CN(CC(=O)Nc1ccccc1F)CC(=O)Nc1ccccc1Br	-44.8% (inactive)	–
COc1cc(SC)ccc1C(=O)Nc1cc(C)ccn1	–	6.31 µM (active)
CCOC(=O)CSc1nc(N2CCOCC2)c2c(c1C#N)CC(C(C)C)OC2 (stereo not given)	26.6% (inactive)	–
Oc1cccc(C2c3[nH]c4ccccc4c3CCN2Cc2cnn(-c3ccccc3)c2)c1 (stereo not given)	17.3% (inactive)	–
COc1cc2[nH]c(=O)n(CCC(=O)NC3CCN(Cc4ccccc4)CC3)c(=O)c2cc1OC	-7.87% (inactive)	–
COc1ccc(CCNC(=O)c2c(C)nn(-c3ccccc3)c2Cl)cc1	24.7% (inactive)	–
CCC(=O)Nc1nnc(S(=O)(=O)N(CC(C)C)c2ccccc2)s1	-21.1% (inactive)	–
CCC(C(=O)NCc1cccnc1)n1nc(C)c2sc3ccccc3c2c1=O (stereo not given)	6.04% (inactive)	–
Cc1ccc(-c2ccc(/C=C(\C#N)C(N)=S)o2)c([N+](=O)[O-])c1	–	11.2 µM (active)
Cc1ccc(NC(=O)c2c(NC(=O)CCC(=O)O)sc3c2CCCCC3)cc1	-28.7% (inactive)	–
CC(C)[C@@H](C(=O)O)N(Cc1cccc(CN([C@H](C(=O)O)C(C)C)S(C)(=O)=O)c1)S(C)(=O)=O	0.567% (inactive)	–
COCC(C)n1c(C)cc(C(=O)CSc2cc(C)c3ccccc3n2)c1C (stereo not given)	-19.8% (inactive)	–

Compound	activity change, negative = inhibition	Potency
Cc1cc(/C=N/NC(=O)CC2(C)OCCO2)c(C)n1-c1ccc(Cl)c(Cl)c1	–	17.8 µM (active)
COC(=O)[C@H](C)NC(=O)Nc1ccc(OC(F)(F)F)cc1	5.22% (inactive)	–
COc1ccc(S(=O)(=O)Nc2ccc(O)c(Sc3nc4ccccc4s3)c2)cc1	1.49% [at 10 µM] (inactive)	–
O=C(O)c1[nH]c2ccccc2c1C(c1cccc(O)c1)c1c(C(=O)O)[nH]c2ccccc12	-7.71% (inactive)	–
Cc1nnc(N/N=C/C2CC=CCC2)[nH]c1=O (stereo not given)	–	11.2 µM (active)
CCCCCCCCn1c2c(c(=N)c3c1CCC3)CCCC2	–	0.708 µM (active)
CC(C)C(=O)NC(=S)Nc1ccccc1F	–	7.08 µM (active)
O=C(c1ccco1)N1CCN(Cc2cccc(C(F)(F)F)c2)CC1	36.5% (inactive)	–
CN(c1ccc(OCC(=O)O)cc1)S(=O)(=O)c1ccc2ccccc2c1	-8.22% (inactive)	–
CCOC(=O)c1cc2ccccc2n1CC(=O)c1ccccc1	0.755% (inactive)	–
Cc1cccc(CSc2nnc(NC(=O)CSc3nnc(C)s3)s2)c1	-14.5% (inactive)	–
COc1ccc(CNC(=O)C(NS(=O)(=O)c2cccc3nsnc23)C(C)C)cc1 (stereo not given)	5.6% (inactive)	–
O=C(CCN1C(=O)C2C3CCC(C3)C2C1=O)Nc1ccc(Cl)cc1Cl (stereo not given)	15% (inactive)	–
CCC(C)C(=O)Nc1ccccc1N1CCN(c2ccc(F)cc2)CC1 (stereo not given)	-20.4% [at 1.91 µM] (inactive)	–
CC(C)(C)NS(=O)(=O)c1ccc(NC(=O)C2CCCO2)cc1 (stereo not given)	1.02% (inactive)	–
CCC(C)(C)NC(=O)C(c1ccc(OC)cc1)N(C(=O)CCC(=O)Nc1cc(C)on1)c1ccc(OC)cc1OC (stereo not given)	40.9% (inactive)	–
COc1cccc(C(=O)Nc2nnc(S(=O)(=O)N(C)c3ccccc3)s2)c1	-1.13% (inactive)	–
C/C(=N/NC(=O)c1ccc(NC(=O)c2ccc(F)cc2)cc1)c1ccccc1	-31.3% (inactive)	–
O=C(CN1CCC(NC(=O)C2CC2)CC1)Nc1ccccc1[N+](=O)[O-]	-10.8% (inactive)	–
CSc1ccc(CCNC(=O)CS(=O)(=O)Cc2nc(-c3ccccc3F)oc2C)cc1	-13.9% (inactive)	–
COc1ccc(N(CC(=O)Nc2cc(OC)cc(OC)c2)S(=O)(=O)c2c(C)n[nH]c2C)cc1	-11.3% (inactive)	–
Cc1ccc(-c2cnc(NC(=O)CCC(=O)N(C)Cc3ccccc3)n2C)cc1	–	2.24 µM (active)
CCOC(=O)N1CCN(C(c2cccnc2)c2ccc3cccnc3c2O)CC1 (stereo not given)	–	4.47 µM (active)
COC(=O)c1ccc(COc2ccc(C#N)cc2)o1	-14.9% (inactive)	–
